Assay outcomes: PubChem BioAssay, National Center for Advancing Translational Sciences (NCATS)
RECQ1 inh-1: RECQ1 (human) helicase inhibition; P46063; RECQ1 DNA unwinding, red fluorescence kinetic read; AID 2549; Potency, µM (highest dose often 57.3 µM), for inactives: at the highest dose activity, negative = inhibition, most hits filed as inhibitors; actives 0.54% (n = 240,000);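 also: plate controls were vehicle for no effect and no enzyme for full effect; nearly all actives have a fitted effect of over 30% in size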
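RECQ1T1 50 nM; forked duplex (20 bp + 30-nt ss tails) 200 nM, ATP 2 mM final; pH 8.0, 2 mM MgCl2, 2.5 ug/ml poly(dI-dC); 15 min compound preincubation; discontinuous kinetic read over 2 h at RT.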
GoLoco inh red: blocks human Gai1 binding to RGS12 GoLoco peptide, red readout. Potency, µM (top dose mostly 61.6 µM), inactives show top-dose activity, negative = inhibition, most hits filed as inhibitors. P63096. Gai1:RGS12 GoLoco peptide FP, rhodamine, 10 min. AID 880. actives 0.44% (n = 230,000); active = well fitted inhibition curve with a large enough effect, not every such curve was filed as active; inactive = no such curve, though single readings can be large or run the other way; also: nearly all actives have a fitted effect of over 30% in size
BLM inh: inhibitors of human Bloom syndrome helicase BLM. P54132. recombinant BLM DNA unwinding, fluorescence dequenching. Potency, µM (titrated, usually from 56.1 µM), for inactives: at the top dose activity change, negative = inhibition, most hits filed as inhibitors. actives 0.2% (n = 350,000);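 also: plate controls were vehicle for no effect and no enzyme for full effect; nearly all actives have a fitted effect of over 35% in size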
TR SRC2 fluor cs: alters Texas Red total fluorescence, flagging assay interference | TRb/SRC2 Texas Red total fluorescence interference | Potency, µM (titrated, usually from 106 µM), inactives show at the top dose fluorescence change, negative = quenching | actives 0.29% (n = 280,000); active = well fitted curve in either direction with a large enough effect; inconclusive = small, poorly fitted or top-dose-only effect
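Human TRβ ligand-binding domain (0.6 uM) and Texas Red SRC2 peptide (20 nM) in Tris buffer with 1 uM T3 and 5% DMSO were incubated with pinned compound for 5 hr at ambient temperature. Total fluorescence was computed as S + 2P (555/632 nm).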
TRb SRC2 PPI: disrupts binding of human TR beta to SRC2. P10828. TRbeta-SRC2 peptide binding, fluorescence polarization; receptor liganded with 1 µM T3. Potency, µM (top dose mostly 106 µM), for inactives: at the top dose activity change, negative = inhibition, most hits filed as inhibitors. actives 0.065% (n = 280,000). AID 1469;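 also: plate controls were bound peptide for no effect and peptide without receptor for full effect; nearly all actives have a fitted effect of over 50% in size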
Target sequence (P10828 whole entry, looked up): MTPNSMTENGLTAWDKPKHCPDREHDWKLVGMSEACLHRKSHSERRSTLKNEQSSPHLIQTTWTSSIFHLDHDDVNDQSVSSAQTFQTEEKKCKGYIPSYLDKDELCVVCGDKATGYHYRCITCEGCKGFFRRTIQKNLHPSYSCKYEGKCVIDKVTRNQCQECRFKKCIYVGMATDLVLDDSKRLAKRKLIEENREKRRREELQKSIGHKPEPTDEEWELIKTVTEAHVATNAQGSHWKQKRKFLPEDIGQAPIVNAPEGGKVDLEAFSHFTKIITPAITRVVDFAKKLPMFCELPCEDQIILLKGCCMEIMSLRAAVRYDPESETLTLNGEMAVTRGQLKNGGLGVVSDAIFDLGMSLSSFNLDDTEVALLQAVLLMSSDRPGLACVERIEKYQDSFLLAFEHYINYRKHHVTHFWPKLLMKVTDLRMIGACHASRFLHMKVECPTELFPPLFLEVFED
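Compounds were added to 0.6 uM TRb ligand-binding domain and 20 nM Texas Red-labeled SRC2 peptide in Tris buffer containing 1 uM T3, incubated 5 hr at ambient temperature, then read by fluorescence polarization.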
APEX1 inh: APE1 (human) endonuclease inhibition | P27695 | recombinant APE1, TAMRA/BHQ-2 abasic DNA cleavage fluorescence | Potency, µM (series often up to 65.8 µM), inactives show at the highest dose activity change, negative = inhibition, actives largely listed as inhibitors | actives 0.35% (n = 350,000);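 also: plate controls were vehicle for no effect and reference inhibitor for full effect; nearly all actives have a fitted effect of over 55% in size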
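Substrate: short duplex with […] THF abasic site, 5'-TAMRA and 3'-BHQ-2, 50 nM final. APE1 at 0.75 nM, preincubated 15 min RT with compound. Fluorescence increase from first to third read measured activity.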
RECQ1 conf: confirmation of human RECQ1 helicase inhibitors; AID 2708; actives 28% (n = 610); Potency, µM (top dose mostly 229 µM), inactives show at the top dose activity change, negative = inhibition, usual class: inhibitors; RECQ1 helicase DNA unwinding, fluorescence; shares compounds with RECQ1 inh-1; also: nearly all actives have a fitted effect of over 45% in size
RECQ1 ADP FP: ADP displacement flagged in RECQ1 inhibitor counter-screen; Potency, µM (doses to about 228 µM), without a hit: top-dose activity change, negative = inhibition, actives largely listed as inhibitors; actives 27% (n = 530); shares compounds with RECQ1 inh-1; ADP fluorescence polarization displacement counterscreen; AID 2711; also: nearly all actives have a fitted effect of over 45% in size
RECQ1 inh-2: confirmation of human RECQ1 helicase inhibitors; shares compounds with RECQ1 inh-1; recombinant RECQ1 DNA unwinding, red fluorescence; AID 504841; Potency, µM (doses to about 119 µM), without a hit: top-dose activity, negative = inhibition, actives largely listed as inhibitors; actives 15% (n = 1,100); also: nearly all actives have a fitted effect of over 50% in size
Numbers without * were called inactive; [ ] = another dose, or the depositor's remark. In the library only some 0.9% were active in any assay of this set; here they are far more common. Unless noted, calls follow the shape of the dose curve; as a rule, active = well fitted curve in the direction sought with a large enough effect; inconclusive = small, poorly fitted or top-dose-only effect, or another doubt; inactive = no such curve, though single readings can be large; an effect the other way counts as inactive or inconclusive. Unless noted, % is scaled to controls: 0 for no effect and ±100 for the full control effect; potency is read from the fitted curve at half-maximal effect.

Screening N#CC1=C(N)Oc2ccc3ccc(O)cc3c2C1c1ccsc1 (stereo unspecified) returned RECQ1 inh-1 inconclusive, GoLoco inh red 13µM*, BLM inh -3%, TR SRC2 fluor cs 22%, TRb SRC2 PPI -13%, APEX1 inh -10% and RECQ1 inh-2 50µM*.
Screening C=CCOC(=O)C1C(=O)CC(C)(O)C(C(=O)OCC=C)C1c1ccc(N(C)C)cc1 (stereo unspecified) returned RECQ1 inh-1 inconclusive, GoLoco inh red -8%, BLM inh -3%, TR SRC2 fluor cs -1%, TRb SRC2 PPI 3%, APEX1 inh 0% and RECQ1 inh-2 -9%.
N#C/C(=C\c1ccco1)c1nc2ccccc2s1 was read as RECQ1 inh-1 inconclusive, GoLoco inh red 71%, BLM inh -3%, TR SRC2 fluor cs 3%, TRb SRC2 PPI 11% and APEX1 inh -10%.
C=CCC1(CC=C)CCCN1Cc1nc(COc2ccccc2)no1 was read as RECQ1 inh-1 40µM*, GoLoco inh red 32%, BLM inh -7%, TR SRC2 fluor cs 1%, TRb SRC2 PPI -1%, APEX1 inh -6% and RECQ1 inh-2 -10%.
For Cc1nc(C)c(C(=O)Nc2ncc([N+](=O)[O-])s2)o1 the results were RECQ1 inh-1 inconclusive, GoLoco inh red 15%, BLM inh -19%, TR SRC2 fluor cs -10%, TRb SRC2 PPI 2%, APEX1 inh inconclusive and RECQ1 inh-2 inconclusive.
For Cc1ccc(NC(=O)Nc2c[nH]c(=O)[nH]c2=O)c(Cl)c1 the results were BLM inh -9%, TR SRC2 fluor cs 2% and TRb SRC2 PPI 11%.
Screening CC(C)(C)CC(C)(C)c1cc(Cc2cc(C(C)(C)CC(C)(C)C)cc(-n3nc4ccccc4n3)c2O)c(O)c(-n2nc3ccccc3n2)c1 returned BLM inh 0%.
For CCc1nn(CC(=O)NC(C)CC)c(=O)c2cc3c(OC)cccc3n12 (stereo unspecified) the results were BLM inh -2%, TR SRC2 fluor cs 11% and TRb SRC2 PPI 0%.
Screening CCOC(=O)c1ccc(N2N=C(C)/C(=C/C=C/c3ccco3)C2=O)cc1 returned RECQ1 inh-1 inconclusive, GoLoco inh red 33%, BLM inh 6%, TR SRC2 fluor cs -29%, TRb SRC2 PPI 5%, APEX1 inh 4% and RECQ1 inh-2 -3%.
For COc1ccc(OCc2nn3c(-c4ccco4)nnc3s2)cc1 the results were RECQ1 inh-1 -5%, BLM inh -6%, TR SRC2 fluor cs -2%, TRb SRC2 PPI -9% and APEX1 inh -12%.
Screening O=C(O)/C(=C\c1ccccc1Cl)c1ccc(S(=O)(=O)N2CCCCC2)s1 returned RECQ1 inh-1 3%, BLM inh -16%, TR SRC2 fluor cs -4%, TRb SRC2 PPI 4%, APEX1 inh 24%, RECQ1 conf 126µM* and RECQ1 ADP FP -9%.
Screening C[N+]1(CC2COC(c3ccccc3)(C3CCCCC3)O2)CCCCC1 (stereo unspecified) returned BLM inh 3%.
For CC(Sc1nnc(COc2ccc3ccccc3c2)n1C)C(=O)O (stereo unspecified) the results were RECQ1 inh-1 -1%, GoLoco inh red -4%, BLM inh 1%, TR SRC2 fluor cs -1%, TRb SRC2 PPI 5% and APEX1 inh 4%.
`O=C1OC(c2ccc(O)c(-c3ccccc3)c2)(c2ccc(O)c(-c3ccccc3)c2)c2c(Cl)c(Cl)c(Cl)c(Cl)c21` gave GoLoco inh red 2%[14.2 µM].
Screening c1ccc(OCCOc2ccccc2)cc1 returned TR SRC2 fluor cs -4%[201 µM] and TRb SRC2 PPI 7%[201 µM].
`CCCCNC(=O)COC(=O)c1c2c(nc3ccccc13)CCC2` gave BLM inh inconclusive and APEX1 inh -20%.
`CCN[C@@H]1C[C@H](N)[C@@H](OC2OC(CN)=CCC2N)[C@H](O)[C@H]1O[C@H]1OC[C@](C)(O)[C@H](NC)[C@H]1O` (stereo partly specified) gave APEX1 inh 1%[21 µM].
`CCCCn1c(=O)nc2n(-c3ccc(F)cc3)c3ccccc3cc-2c1=O` gave BLM inh -2%, TR SRC2 fluor cs 5% and TRb SRC2 PPI -8%.
For Cc1ccc(-n2cc(C(=O)OCc3ccc(F)c(F)c3)c3ccccc3c2=O)cc1 the results were BLM inh -7%, TR SRC2 fluor cs 5% and TRb SRC2 PPI -2%.
For O=C(Nc1nnc(C2CC2)s1)C1CC(=O)N(c2ccc3c(c2)OCCO3)C1 (stereo unspecified) the results were RECQ1 inh-1 28µM*, GoLoco inh red 7%, BLM inh -19%, TR SRC2 fluor cs 2%, TRb SRC2 PPI -11%, APEX1 inh inconclusive and RECQ1 inh-2 inconclusive.
For COc1ccc(NC(=O)c2c3c(nc4ccccc24)CCC3)cc1S(=O)(=O)N1CCOCC1 the results were RECQ1 inh-1 22µM*, GoLoco inh red 3%, BLM inh inconclusive, TR SRC2 fluor cs -1%[53 µM], TRb SRC2 PPI -5%[53 µM], APEX1 inh inconclusive and RECQ1 inh-2 inconclusive.
`COc1cccc(C2c3c(C)nn(-c4ccc([N+](=O)[O-])cc4)c3N=C3C(=O)Nc4ccccc4N32)c1` (stereo unspecified) gave RECQ1 inh-1 inconclusive, GoLoco inh red 35%, BLM inh -1%, TR SRC2 fluor cs 0%, TRb SRC2 PPI 1%, APEX1 inh 3% and RECQ1 inh-2 -12%.
